Reference: publication PMC7862700, “An all-to-all approach to the identification of sequence-specific readers for epigenetic DNA modifications on cytosine”

Legend:
Assay in all cases: DAPPL (digital affinity profiling via proximity ligation, sequencing); 10 mM Tris-HCl pH 7.5, 50 mM NaCl, 1 mM DTT, 4% glycerol, room temperature, 30 min; GST-TFs on glutathione beads, 16-mer random dsDNA library, 0.1% formaldehyde crosslink after washing; high values mean tight binding
Details in all cases: protein: recombinant; tags: N-terminal GST; dsDNA, one strand shown
FLI1 = target: T1, FLI1 (Homo sapiens, UniProt Q01543 1-452)
T1 sequence: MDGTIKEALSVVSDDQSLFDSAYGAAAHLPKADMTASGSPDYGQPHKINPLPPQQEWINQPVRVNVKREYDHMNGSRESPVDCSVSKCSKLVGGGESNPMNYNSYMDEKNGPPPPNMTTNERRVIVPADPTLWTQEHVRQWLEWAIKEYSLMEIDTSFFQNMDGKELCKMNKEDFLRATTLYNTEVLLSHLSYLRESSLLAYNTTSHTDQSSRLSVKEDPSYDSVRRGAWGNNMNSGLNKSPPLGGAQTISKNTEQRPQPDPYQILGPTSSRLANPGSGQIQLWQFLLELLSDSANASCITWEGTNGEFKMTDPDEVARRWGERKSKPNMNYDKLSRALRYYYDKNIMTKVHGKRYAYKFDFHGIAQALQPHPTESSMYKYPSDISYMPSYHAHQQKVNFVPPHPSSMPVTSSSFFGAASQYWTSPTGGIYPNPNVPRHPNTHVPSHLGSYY
Outline: (§1)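 Each value of binding signal is a hexamer's read frequency for a factor divided by the same hexamer's frequency in the tag-only sample. Barcoded, bead-captured GST fusions of human transcription factors made in yeast were pooled with that sample and incubated with 200 nmole of a random double-stranded 16-mer DNA library in Tris/NaCl/DTT/glycerol buffer at room temperature for 30 min. Washing, 0.1% formaldehyde crosslinking, proximity ligation, PCR and Illumina NextSeq500 sequencing followed.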

ELK1 = target: T2, ELK1 (Homo sapiens, UniProt P19419 1-428)
T2 sequence: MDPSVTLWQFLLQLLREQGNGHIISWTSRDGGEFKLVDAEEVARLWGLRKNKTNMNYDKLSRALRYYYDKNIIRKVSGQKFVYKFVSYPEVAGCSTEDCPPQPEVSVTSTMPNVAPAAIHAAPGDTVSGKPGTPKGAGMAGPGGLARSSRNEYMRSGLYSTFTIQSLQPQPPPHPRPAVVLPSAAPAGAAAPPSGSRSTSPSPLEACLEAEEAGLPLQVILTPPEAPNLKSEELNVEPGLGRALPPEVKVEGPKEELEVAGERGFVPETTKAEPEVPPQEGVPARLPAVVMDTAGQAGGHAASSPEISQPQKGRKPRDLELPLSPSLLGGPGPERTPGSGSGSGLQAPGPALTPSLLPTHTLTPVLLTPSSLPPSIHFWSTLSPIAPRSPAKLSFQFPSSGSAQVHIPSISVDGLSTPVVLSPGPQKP
Outline: as §1

GABPA = target: T3, GABPA (Homo sapiens, UniProt Q06546 1-454)
T3 sequence: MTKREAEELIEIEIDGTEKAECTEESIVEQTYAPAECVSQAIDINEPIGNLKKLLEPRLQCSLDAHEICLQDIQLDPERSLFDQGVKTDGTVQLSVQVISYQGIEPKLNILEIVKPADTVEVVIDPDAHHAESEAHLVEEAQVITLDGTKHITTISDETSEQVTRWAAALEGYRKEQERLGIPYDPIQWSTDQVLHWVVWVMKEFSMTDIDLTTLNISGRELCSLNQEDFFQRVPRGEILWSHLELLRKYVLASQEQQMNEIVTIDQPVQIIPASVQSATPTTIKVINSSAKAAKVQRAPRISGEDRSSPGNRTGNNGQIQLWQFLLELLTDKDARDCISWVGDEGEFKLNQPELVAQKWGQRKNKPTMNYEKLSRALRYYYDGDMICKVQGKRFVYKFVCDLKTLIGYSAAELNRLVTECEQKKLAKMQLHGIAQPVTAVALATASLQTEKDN
Outline: as §1

ERG = target: T4, ERG (Homo sapiens, UniProt P11308 1-479)
T4 sequence: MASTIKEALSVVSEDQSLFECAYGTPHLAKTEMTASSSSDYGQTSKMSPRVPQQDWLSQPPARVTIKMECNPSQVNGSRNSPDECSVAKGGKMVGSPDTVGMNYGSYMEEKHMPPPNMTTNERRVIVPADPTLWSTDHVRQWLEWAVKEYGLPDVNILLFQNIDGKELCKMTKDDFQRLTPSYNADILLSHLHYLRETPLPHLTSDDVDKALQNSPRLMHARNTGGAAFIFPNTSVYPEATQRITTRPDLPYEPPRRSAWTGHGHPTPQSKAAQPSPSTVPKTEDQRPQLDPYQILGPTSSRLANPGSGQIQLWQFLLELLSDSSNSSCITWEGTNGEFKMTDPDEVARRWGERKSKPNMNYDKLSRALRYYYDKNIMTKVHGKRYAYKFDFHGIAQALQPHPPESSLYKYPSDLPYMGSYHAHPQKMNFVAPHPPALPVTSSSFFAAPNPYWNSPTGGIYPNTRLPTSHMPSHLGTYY
Outline: as §1

ELF1 = ELF1 (Homo sapiens, UniProt P32519 1-619)
ELF1, sequence (P32519 whole entry): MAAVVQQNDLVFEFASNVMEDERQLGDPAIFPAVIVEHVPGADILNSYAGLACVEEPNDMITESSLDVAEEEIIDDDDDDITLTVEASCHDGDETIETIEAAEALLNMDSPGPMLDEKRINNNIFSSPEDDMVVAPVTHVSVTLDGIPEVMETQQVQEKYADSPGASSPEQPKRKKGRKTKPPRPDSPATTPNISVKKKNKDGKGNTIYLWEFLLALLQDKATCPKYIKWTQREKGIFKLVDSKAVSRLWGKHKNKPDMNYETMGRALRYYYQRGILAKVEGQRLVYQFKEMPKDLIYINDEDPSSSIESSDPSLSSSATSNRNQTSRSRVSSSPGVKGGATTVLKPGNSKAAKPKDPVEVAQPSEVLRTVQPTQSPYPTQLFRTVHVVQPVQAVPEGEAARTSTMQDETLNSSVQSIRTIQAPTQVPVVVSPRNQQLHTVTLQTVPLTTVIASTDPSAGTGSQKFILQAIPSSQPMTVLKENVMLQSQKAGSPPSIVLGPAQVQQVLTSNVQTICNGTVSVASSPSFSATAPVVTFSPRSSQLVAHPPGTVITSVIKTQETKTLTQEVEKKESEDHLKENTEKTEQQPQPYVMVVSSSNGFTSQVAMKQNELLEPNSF
Outline: as §1

EHF = target: T5, EHF (Homo sapiens, UniProt Q9NZC4 1-300)
T5 sequence: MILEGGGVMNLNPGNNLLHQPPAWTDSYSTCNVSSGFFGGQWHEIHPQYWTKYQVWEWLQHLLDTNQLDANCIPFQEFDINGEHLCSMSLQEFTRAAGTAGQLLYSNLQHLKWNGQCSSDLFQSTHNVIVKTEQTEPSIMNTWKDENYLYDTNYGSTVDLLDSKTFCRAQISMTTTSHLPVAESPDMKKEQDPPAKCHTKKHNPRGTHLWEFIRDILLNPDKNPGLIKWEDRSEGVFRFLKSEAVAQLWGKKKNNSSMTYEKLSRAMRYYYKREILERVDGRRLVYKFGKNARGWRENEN
Outline: as §1

SPI1 = SPI1 (Homo sapiens, UniProt P17947 1-270)
Outline: as §1

SPIB = SPIB (Homo sapiens, UniProt Q01892 1-262)
SPIB, sequence (Q01892 whole entry): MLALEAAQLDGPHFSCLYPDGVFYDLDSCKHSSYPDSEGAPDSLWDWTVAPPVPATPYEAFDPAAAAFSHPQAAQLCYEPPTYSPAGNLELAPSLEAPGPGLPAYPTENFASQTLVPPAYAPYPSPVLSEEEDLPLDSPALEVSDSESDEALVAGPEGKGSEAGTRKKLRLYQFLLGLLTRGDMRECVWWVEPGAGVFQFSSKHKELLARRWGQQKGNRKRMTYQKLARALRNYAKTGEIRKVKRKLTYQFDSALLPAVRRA
Outline: as §1

ELK3 = target: T6, ELK3 (Homo sapiens, UniProt P41970 1-407)
T6 sequence: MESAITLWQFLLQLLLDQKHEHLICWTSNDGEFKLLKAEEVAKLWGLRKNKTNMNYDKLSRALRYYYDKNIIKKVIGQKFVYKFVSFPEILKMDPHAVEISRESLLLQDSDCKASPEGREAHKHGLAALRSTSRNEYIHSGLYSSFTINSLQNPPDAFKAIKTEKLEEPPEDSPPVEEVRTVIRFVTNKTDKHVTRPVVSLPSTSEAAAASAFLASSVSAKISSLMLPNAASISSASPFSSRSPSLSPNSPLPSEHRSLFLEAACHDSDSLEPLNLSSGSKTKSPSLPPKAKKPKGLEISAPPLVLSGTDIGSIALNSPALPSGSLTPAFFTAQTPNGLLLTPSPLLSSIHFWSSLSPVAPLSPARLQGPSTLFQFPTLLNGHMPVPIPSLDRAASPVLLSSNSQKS
Outline: as §1

FEV = target: T7, FEV (Homo sapiens, UniProt Q99581 1-238)
T7 sequence: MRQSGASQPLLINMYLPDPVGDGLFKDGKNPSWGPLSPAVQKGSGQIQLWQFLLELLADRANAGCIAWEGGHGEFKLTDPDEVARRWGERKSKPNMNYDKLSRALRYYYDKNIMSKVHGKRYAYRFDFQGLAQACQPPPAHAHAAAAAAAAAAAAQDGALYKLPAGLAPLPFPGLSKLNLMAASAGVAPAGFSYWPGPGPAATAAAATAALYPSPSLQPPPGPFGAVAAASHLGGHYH
Outline: as §1

ETV5 = ETV5 (Homo sapiens, UniProt P41161 1-510)
ETV5, sequence (P41161 whole entry): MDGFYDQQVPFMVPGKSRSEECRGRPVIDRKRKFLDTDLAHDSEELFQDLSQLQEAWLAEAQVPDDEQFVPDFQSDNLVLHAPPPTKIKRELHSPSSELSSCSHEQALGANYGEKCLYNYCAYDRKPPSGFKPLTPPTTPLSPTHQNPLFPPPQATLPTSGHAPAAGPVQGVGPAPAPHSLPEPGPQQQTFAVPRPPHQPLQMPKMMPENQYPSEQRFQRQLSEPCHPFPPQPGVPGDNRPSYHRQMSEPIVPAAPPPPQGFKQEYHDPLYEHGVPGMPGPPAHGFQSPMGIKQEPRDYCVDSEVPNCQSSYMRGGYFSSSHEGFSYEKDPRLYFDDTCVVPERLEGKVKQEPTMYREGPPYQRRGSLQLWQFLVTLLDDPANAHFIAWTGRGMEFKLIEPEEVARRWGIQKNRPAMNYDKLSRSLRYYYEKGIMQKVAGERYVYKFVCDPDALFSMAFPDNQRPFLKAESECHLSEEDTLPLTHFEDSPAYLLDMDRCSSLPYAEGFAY
Outline: as §1

SPIC = target: T8, SPIC (Homo sapiens, UniProt Q8N5J4 1-248)
T8 sequence: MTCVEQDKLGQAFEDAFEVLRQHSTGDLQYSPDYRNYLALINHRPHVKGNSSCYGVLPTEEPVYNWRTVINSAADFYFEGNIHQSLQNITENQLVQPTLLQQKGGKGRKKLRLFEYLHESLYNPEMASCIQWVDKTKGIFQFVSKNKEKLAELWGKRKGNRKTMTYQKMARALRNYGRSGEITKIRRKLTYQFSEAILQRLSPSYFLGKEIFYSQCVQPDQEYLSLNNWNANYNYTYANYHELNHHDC
Outline: as §1

ELF4 = ELF4 (Homo sapiens, UniProt Q99607 1-663)
ELF4, sequence (Q99607 whole entry): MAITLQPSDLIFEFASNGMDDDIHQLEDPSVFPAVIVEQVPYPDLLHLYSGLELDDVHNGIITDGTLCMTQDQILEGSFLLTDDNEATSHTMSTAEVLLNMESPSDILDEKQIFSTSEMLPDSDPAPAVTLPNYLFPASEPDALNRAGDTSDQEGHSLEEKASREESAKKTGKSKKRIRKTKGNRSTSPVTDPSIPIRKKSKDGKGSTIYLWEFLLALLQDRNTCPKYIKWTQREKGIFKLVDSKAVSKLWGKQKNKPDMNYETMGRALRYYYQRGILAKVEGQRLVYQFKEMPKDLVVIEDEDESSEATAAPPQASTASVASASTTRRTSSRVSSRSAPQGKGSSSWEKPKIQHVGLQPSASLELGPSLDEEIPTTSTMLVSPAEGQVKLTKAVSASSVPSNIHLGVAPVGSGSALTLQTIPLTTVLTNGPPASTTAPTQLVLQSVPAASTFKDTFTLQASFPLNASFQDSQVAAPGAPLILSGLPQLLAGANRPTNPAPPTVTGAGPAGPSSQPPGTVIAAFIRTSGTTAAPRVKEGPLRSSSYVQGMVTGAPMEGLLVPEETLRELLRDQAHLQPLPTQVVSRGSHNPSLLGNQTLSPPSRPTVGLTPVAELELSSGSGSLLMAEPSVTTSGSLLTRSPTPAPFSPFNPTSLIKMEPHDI
Outline: as §1

ELK4 = target: T9, ELK4 (Homo sapiens, UniProt P28324-2 1-405)
T9 sequence: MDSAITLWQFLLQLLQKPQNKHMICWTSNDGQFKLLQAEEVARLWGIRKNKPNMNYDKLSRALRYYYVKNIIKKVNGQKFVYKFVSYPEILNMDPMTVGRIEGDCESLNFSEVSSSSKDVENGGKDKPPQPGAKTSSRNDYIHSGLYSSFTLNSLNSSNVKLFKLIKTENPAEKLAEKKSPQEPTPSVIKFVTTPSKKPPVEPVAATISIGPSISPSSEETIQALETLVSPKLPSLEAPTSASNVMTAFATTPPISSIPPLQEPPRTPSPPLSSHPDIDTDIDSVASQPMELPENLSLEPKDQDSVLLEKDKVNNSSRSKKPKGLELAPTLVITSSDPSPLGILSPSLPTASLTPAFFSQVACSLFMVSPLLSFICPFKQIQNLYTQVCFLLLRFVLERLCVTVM
Outline: as §1

ETV2 = target: T10, ETV2 (Homo sapiens, UniProt O00321 1-342)
T10 sequence: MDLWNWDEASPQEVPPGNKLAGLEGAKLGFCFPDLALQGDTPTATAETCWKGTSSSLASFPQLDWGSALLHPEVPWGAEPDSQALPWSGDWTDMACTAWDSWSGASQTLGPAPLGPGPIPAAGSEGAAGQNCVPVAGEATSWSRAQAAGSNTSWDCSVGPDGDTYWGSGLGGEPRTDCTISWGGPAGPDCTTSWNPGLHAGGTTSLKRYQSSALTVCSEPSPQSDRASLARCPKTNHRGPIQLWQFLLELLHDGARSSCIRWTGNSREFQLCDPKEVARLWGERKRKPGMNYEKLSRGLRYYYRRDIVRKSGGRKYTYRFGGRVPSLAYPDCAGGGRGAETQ
Outline: as §1

ELF3 = target: T11, ELF3 (Homo sapiens, UniProt P78545 1-371)
T11 sequence: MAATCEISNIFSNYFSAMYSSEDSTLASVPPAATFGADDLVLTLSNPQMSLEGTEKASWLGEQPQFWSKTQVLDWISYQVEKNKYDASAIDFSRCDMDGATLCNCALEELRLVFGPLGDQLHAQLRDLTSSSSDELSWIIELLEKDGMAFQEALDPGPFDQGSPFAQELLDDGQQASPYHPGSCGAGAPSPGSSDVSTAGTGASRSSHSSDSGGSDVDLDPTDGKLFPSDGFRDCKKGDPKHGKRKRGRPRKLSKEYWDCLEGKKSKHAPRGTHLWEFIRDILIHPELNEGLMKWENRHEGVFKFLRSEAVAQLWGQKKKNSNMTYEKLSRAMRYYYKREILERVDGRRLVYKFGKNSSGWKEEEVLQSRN
Outline: as §1

ETV1 = ETV1 (Homo sapiens, UniProt P50549 1-477)
ETV1, sequence (P50549 whole entry): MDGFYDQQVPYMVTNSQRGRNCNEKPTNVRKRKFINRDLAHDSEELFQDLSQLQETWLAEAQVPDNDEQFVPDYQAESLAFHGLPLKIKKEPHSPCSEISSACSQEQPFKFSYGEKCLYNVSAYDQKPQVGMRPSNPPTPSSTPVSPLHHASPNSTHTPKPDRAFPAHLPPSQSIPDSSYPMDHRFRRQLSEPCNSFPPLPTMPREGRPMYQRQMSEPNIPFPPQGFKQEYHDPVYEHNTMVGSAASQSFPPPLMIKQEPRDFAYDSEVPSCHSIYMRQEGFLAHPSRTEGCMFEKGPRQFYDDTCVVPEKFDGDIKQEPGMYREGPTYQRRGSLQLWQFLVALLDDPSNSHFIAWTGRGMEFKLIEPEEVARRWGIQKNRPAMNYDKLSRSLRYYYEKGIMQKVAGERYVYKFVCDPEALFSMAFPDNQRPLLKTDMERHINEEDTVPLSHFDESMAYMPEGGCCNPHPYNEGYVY
Outline: as §1

Sequence | binding signal (FLI1) | binding signal (ELK1) | binding signal (GABPA) | binding signal (ERG) | binding signal (ELF1) | binding signal (EHF) | binding signal (SPI1) | binding signal (SPIB) | binding signal (ELK3) | binding signal (FEV) | binding signal (ETV5) | binding signal (SPIC) | binding signal (ELF4) | binding signal (ELK4) | binding signal (ETV2) | binding signal (ELF3) | binding signal (ETV1)
CACCAA | 1.02 fold enrichment (6-mer frequency, TF over GST control) | 1.16 fold enrichment (6-mer frequency, TF over GST control) | 1.03 fold enrichment (6-mer frequency, TF over GST control) | 1.07 fold enrichment (6-mer frequency, TF over GST control) | 1.12 fold enrichment (6-mer frequency, TF over GST control) | 1.06 fold enrichment (6-mer frequency, TF over GST control) | 1.07 fold enrichment (6-mer frequency, TF over GST control) | 1.04 fold enrichment (6-mer frequency, TF over GST control) | 1.15 fold enrichment (6-mer frequency, TF over GST control) | 1.12 fold enrichment (6-mer frequency, TF over GST control) | 1.1 fold enrichment (6-mer frequency, TF over GST control) | 1.12 fold enrichment (6-mer frequency, TF over GST control) | 1.12 fold enrichment (6-mer frequency, TF over GST control) | 1.13 fold enrichment (6-mer frequency, TF over GST control) | 1.12 fold enrichment (6-mer frequency, TF over GST control) | 1.1 fold enrichment (6-mer frequency, TF over GST control) | 1.01 fold enrichment (6-mer frequency, TF over GST control)
TGCCAC | 1.21 fold enrichment (6-mer frequency, TF over GST control) | 1.2 fold enrichment (6-mer frequency, TF over GST control) | 1.14 fold enrichment (6-mer frequency, TF over GST control) | 1.26 fold enrichment (6-mer frequency, TF over GST control) | 1.18 fold enrichment (6-mer frequency, TF over GST control) | 1.23 fold enrichment (6-mer frequency, TF over GST control) | 1.21 fold enrichment (6-mer frequency, TF over GST control) | 1.13 fold enrichment (6-mer frequency, TF over GST control) | 1.23 fold enrichment (6-mer frequency, TF over GST control) | 1.32 fold enrichment (6-mer frequency, TF over GST control) | 1.14 fold enrichment (6-mer frequency, TF over GST control) | 1.19 fold enrichment (6-mer frequency, TF over GST control) | 1.26 fold enrichment (6-mer frequency, TF over GST control) | 1.42 fold enrichment (6-mer frequency, TF over GST control) | 1.14 fold enrichment (6-mer frequency, TF over GST control) | 1.44 fold enrichment (6-mer frequency, TF over GST control) | 1.26 fold enrichment (6-mer frequency, TF over GST control)
